Measured values reported in the supplement of paper PMC4466140.

Key:
Experiment in all cases: SPOT peptide array binding signal intensity (averaged, normalized) (arbitrary units (background-subtracted, floor 0; scale differs between SH3 domains)); higher = stronger binding of the SH3 domain to the peptide
AgAbp1 = molecular target: AgAbp1
Summary of the method: (§1)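 Peptides were synthetic 15-mers on cellulose membranes, with every cysteine replaced by serine. They were incubated overnight at 4°C with GST-SH3 domains from four yeast species at 10 μg/ml in TBS-based blocking buffer. Binding signal, the replicate-averaged normalized and background-subtracted spot intensity, is in arbitrary units that differ between domains.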

AgBbc1 = molecular target: AgBbc1
Summary of the method: as §1

AgBem1-D1 = molecular target: AgBem1-D1
Summary of the method: as §1

AgBzz1-D1 = molecular target: AgBzz1-D1
Summary of the method: as §1

AgBzz1-D2 = molecular target: AgBzz1-D2
Summary of the method: as §1

AgCyk3 = molecular target: AgCyk3
Summary of the method: as §1

AgFus1 = molecular target: AgFus1
Summary of the method: as §1

AgHof1 = molecular target: AgHof1
Summary of the method: as §1

AgHse1 = molecular target: AgHse1
Summary of the method: as §1

AgLsb1 = molecular target: AgLsb1
Summary of the method: as §1

AgLsb4 = molecular target: AgLsb4
Summary of the method: as §1

AgMyo5 = molecular target: AgMyo5
Summary of the method: as §1

AgNbp2 = molecular target: AgNbp2
Summary of the method: as §1

AgRvs167 = molecular target: AgRvs167
Summary of the method: as §1

AgSho1 = molecular target: AgSho1
Summary of the method: as §1

AgSla1-D1-D2 = molecular target: AgSla1-D1-D2
Summary of the method: as §1

AgSla1-D3 = molecular target: AgSla1-D3
Summary of the method: as §1

CaAbp1-D1 = molecular target: CaAbp1-D1
Summary of the method: as §1

CaAbp1-D2 = molecular target: CaAbp1-D2
Summary of the method: as §1

CaBbc1 = molecular target: CaBbc1
Summary of the method: as §1

CaBem1-D1 = molecular target: CaBem1-D1
Summary of the method: as §1

CaBzz1-D1 = molecular target: CaBzz1-D1
Summary of the method: as §1

CaBzz1-D2 = molecular target: CaBzz1-D2
Summary of the method: as §1

CaCyk3 = molecular target: CaCyk3
Summary of the method: as §1

CaFus1 = molecular target: CaFus1
Summary of the method: as §1

CaHof1 = molecular target: CaHof1
Summary of the method: as §1

CaHse1 = molecular target: CaHse1
Summary of the method: as §1

CaLsb1 = molecular target: CaLsb1
Summary of the method: as §1

CaLsb4 = molecular target: CaLsb4
Summary of the method: as §1

CaMyo5 = molecular target: CaMyo5
Summary of the method: as §1

CaNbp2 = molecular target: CaNbp2
Summary of the method: as §1

CaRvs167 = molecular target: CaRvs167
Summary of the method: as §1

CaRvs167-3 = molecular target: CaRvs167-3
Summary of the method: as §1

CaSho1 = molecular target: CaSho1
Summary of the method: as §1

CaSla1-D1-D2 = molecular target: CaSla1-D1-D2
Summary of the method: as §1

CaSla1-D3 = molecular target: CaSla1-D3
Summary of the method: as §1

ScAbp1 = molecular target: ScAbp1
Summary of the method: as §1

ScBbc1 = molecular target: ScBbc1
Summary of the method: as §1

ScBem1-D1 = molecular target: ScBem1-D1
Summary of the method: as §1

ScBzz1-D1 = molecular target: ScBzz1-D1
Summary of the method: as §1

ScBzz1-D2 = molecular target: ScBzz1-D2
Summary of the method: as §1

ScCyk3 = molecular target: ScCyk3
Summary of the method: as §1

ScFus1 = molecular target: ScFus1
Summary of the method: as §1

ScHof1 = molecular target: ScHof1
Summary of the method: as §1

ScHse1 = molecular target: ScHse1
Summary of the method: as §1

ScLsb1 = molecular target: ScLsb1
Summary of the method: as §1

ScLsb2 = molecular target: ScLsb2
Summary of the method: as §1

ScLsb3 = molecular target: ScLsb3
Summary of the method: as §1

ScLsb4 = molecular target: ScLsb4
Summary of the method: as §1

ScMyo3 = molecular target: ScMyo3
Summary of the method: as §1

ScMyo5 = molecular target: ScMyo5
Summary of the method: as §1

ScNbp2 = molecular target: ScNbp2
Summary of the method: as §1

ScPex13 = molecular target: ScPex13
Summary of the method: as §1

ScRvs167 = molecular target: ScRvs167
Summary of the method: as §1

ScSho1 = molecular target: ScSho1
Summary of the method: as §1

ScSla1-D1-D2 = molecular target: ScSla1-D1-D2
Summary of the method: as §1

ScSla1-D3 = molecular target: ScSla1-D3
Summary of the method: as §1

SpAbp1-D1 = molecular target: SpAbp1-D1
Summary of the method: as §1

SpBbc1 = molecular target: SpBbc1
Summary of the method: as §1

SpBzz1-D1 = molecular target: SpBzz1-D1
Summary of the method: as §1

SpBzz1-D2 = molecular target: SpBzz1-D2
Summary of the method: as §1

SpCyk3 = molecular target: SpCyk3
Summary of the method: as §1

SpHof1 = molecular target: SpHof1
Summary of the method: as §1

SpHof1-2 = molecular target: SpHof1-2
Summary of the method: as §1

SpHof1-3 = molecular target: SpHof1-3
Summary of the method: as §1

SpHse1 = molecular target: SpHse1
Summary of the method: as §1

SpLsb1 = molecular target: SpLsb1
Summary of the method: as §1

SpLsb4 = molecular target: SpLsb4
Summary of the method: as §1

SpMyo1 = molecular target: SpMyo1
Summary of the method: as §1

SpNbp2 = molecular target: SpNbp2
Summary of the method: as §1

SpPex13 = molecular target: SpPex13
Summary of the method: as §1

SpRvs167 = molecular target: SpRvs167
Summary of the method: as §1

SpSla1-D1-D2 = molecular target: SpSla1-D1-D2
Summary of the method: as §1

SpSla1-D3 = molecular target: SpSla1-D3
Summary of the method: as §1

Binder: NFKRLLPRDPSEKSS
- SPOT peptide array binding signal intensity (AgAbp1): 1
- SPOT peptide array binding signal intensity (AgBbc1): 0.75
- SPOT peptide array binding signal intensity (AgBem1-D1): 105
- SPOT peptide array binding signal intensity (AgBzz1-D1): 6
- SPOT peptide array binding signal intensity (AgBzz1-D2): 35
- SPOT peptide array binding signal intensity (AgCyk3): 0.5
- SPOT peptide array binding signal intensity (AgFus1): 311
- SPOT peptide array binding signal intensity (AgHof1): 32
- SPOT peptide array binding signal intensity (AgHse1): 2610
- SPOT peptide array binding signal intensity (AgLsb1): 2.5
- SPOT peptide array binding signal intensity (AgLsb4): 50
- SPOT peptide array binding signal intensity (AgMyo5): 1
- SPOT peptide array binding signal intensity (AgNbp2): ≤ 0
- SPOT peptide array binding signal intensity (AgRvs167): 2
- SPOT peptide array binding signal intensity (AgSho1): 99.5
- SPOT peptide array binding signal intensity (AgSla1-D1-D2): 15.5
- SPOT peptide array binding signal intensity (AgSla1-D3): 5.5
- SPOT peptide array binding signal intensity (CaAbp1-D1): 126
- SPOT peptide array binding signal intensity (CaAbp1-D2): 30
- SPOT peptide array binding signal intensity (CaBbc1): ≤ 0
- SPOT peptide array binding signal intensity (CaBem1-D1): ≤ 0
- SPOT peptide array binding signal intensity (CaBzz1-D1): ≤ 0
- SPOT peptide array binding signal intensity (CaBzz1-D2): 17.8
- SPOT peptide array binding signal intensity (CaCyk3): ≤ 0
- SPOT peptide array binding signal intensity (CaFus1): 970
- SPOT peptide array binding signal intensity (CaHof1): 0.5
- SPOT peptide array binding signal intensity (CaHse1): 81
- SPOT peptide array binding signal intensity (CaLsb1): 0.5
- SPOT peptide array binding signal intensity (CaLsb4): ≤ 0
- SPOT peptide array binding signal intensity (CaMyo5): 7

Binder: PPIPNAPLSPAPAVP
- SPOT peptide array binding signal intensity (AgAbp1): 1
- SPOT peptide array binding signal intensity (AgBbc1): ≤ 0
- SPOT peptide array binding signal intensity (AgBem1-D1): 18.5
- SPOT peptide array binding signal intensity (AgBzz1-D1): ≤ 0
- SPOT peptide array binding signal intensity (AgBzz1-D2): ≤ 0
- SPOT peptide array binding signal intensity (AgCyk3): ≤ 0
- SPOT peptide array binding signal intensity (AgFus1): 2
- SPOT peptide array binding signal intensity (AgHof1): 1
- SPOT peptide array binding signal intensity (AgHse1): 2.5
- SPOT peptide array binding signal intensity (AgLsb1): 3
- SPOT peptide array binding signal intensity (AgLsb4): 9
- SPOT peptide array binding signal intensity (AgMyo5): 1300
- SPOT peptide array binding signal intensity (AgNbp2): 3.5
- SPOT peptide array binding signal intensity (AgRvs167): 0.167
- SPOT peptide array binding signal intensity (AgSho1): ≤ 0
- SPOT peptide array binding signal intensity (AgSla1-D1-D2): 1
- SPOT peptide array binding signal intensity (AgSla1-D3): ≤ 0
- SPOT peptide array binding signal intensity (CaAbp1-D1): ≤ 0
- SPOT peptide array binding signal intensity (CaAbp1-D2): ≤ 0
- SPOT peptide array binding signal intensity (CaBbc1): 2
- SPOT peptide array binding signal intensity (CaBem1-D1): 7
- SPOT peptide array binding signal intensity (CaBzz1-D1): ≤ 0
- SPOT peptide array binding signal intensity (CaBzz1-D2): 10.5
- SPOT peptide array binding signal intensity (CaCyk3): ≤ 0
- SPOT peptide array binding signal intensity (CaFus1): 59
- SPOT peptide array binding signal intensity (CaHof1): ≤ 0
- SPOT peptide array binding signal intensity (CaHse1): 0.5
- SPOT peptide array binding signal intensity (CaLsb1): ≤ 0
- SPOT peptide array binding signal intensity (CaLsb4): ≤ 0
- SPOT peptide array binding signal intensity (CaMyo5): 952
- SPOT peptide array binding signal intensity (CaNbp2): 15.5
- SPOT peptide array binding signal intensity (CaRvs167): ≤ 0
- SPOT peptide array binding signal intensity (CaRvs167-3): 2.5
- SPOT peptide array binding signal intensity (CaSho1): 9
- SPOT peptide array binding signal intensity (CaSla1-D1-D2): ≤ 0
- SPOT peptide array binding signal intensity (CaSla1-D3): ≤ 0
- SPOT peptide array binding signal intensity (ScAbp1): 0.5
- SPOT peptide array binding signal intensity (ScBbc1): ≤ 0
- SPOT peptide array binding signal intensity (ScBem1-D1): ≤ 0
- SPOT peptide array binding signal intensity (ScBzz1-D1): 4
- SPOT peptide array binding signal intensity (ScBzz1-D2): 7.5
- SPOT peptide array binding signal intensity (ScCyk3): 2.5
- SPOT peptide array binding signal intensity (ScFus1): ≤ 0
- SPOT peptide array binding signal intensity (ScHof1): ≤ 0
- SPOT peptide array binding signal intensity (ScHse1): 1.5
- SPOT peptide array binding signal intensity (ScLsb1): 2.5
- SPOT peptide array binding signal intensity (ScLsb2): 4.5
- SPOT peptide array binding signal intensity (ScLsb3): ≤ 0
- SPOT peptide array binding signal intensity (ScLsb4): ≤ 0
- SPOT peptide array binding signal intensity (ScMyo3): 2660
- SPOT peptide array binding signal intensity (ScMyo5): 1550
- SPOT peptide array binding signal intensity (ScNbp2): 7.5
- SPOT peptide array binding signal intensity (ScPex13): 7.63e-06
- SPOT peptide array binding signal intensity (ScRvs167): ≤ 0
- SPOT peptide array binding signal intensity (ScSho1): ≤ 0
- SPOT peptide array binding signal intensity (ScSla1-D1-D2): ≤ 0
- SPOT peptide array binding signal intensity (ScSla1-D3): 1.25
- SPOT peptide array binding signal intensity (SpAbp1-D1): ≤ 0
- SPOT peptide array binding signal intensity (SpBbc1): 0.5
- SPOT peptide array binding signal intensity (SpBzz1-D1): ≤ 0
- SPOT peptide array binding signal intensity (SpBzz1-D2): 0.5
- SPOT peptide array binding signal intensity (SpCyk3): 1
- SPOT peptide array binding signal intensity (SpHof1): ≤ 0
- SPOT peptide array binding signal intensity (SpHof1-2): 1
- SPOT peptide array binding signal intensity (SpHof1-3): 1
- SPOT peptide array binding signal intensity (SpHse1): 23
- SPOT peptide array binding signal intensity (SpLsb1): ≤ 0
- SPOT peptide array binding signal intensity (SpLsb4): ≤ 0
- SPOT peptide array binding signal intensity (SpMyo1): 946
- SPOT peptide array binding signal intensity (SpNbp2): ≤ 0
- SPOT peptide array binding signal intensity (SpPex13): ≤ 0
- SPOT peptide array binding signal intensity (SpRvs167): ≤ 0
- SPOT peptide array binding signal intensity (SpSla1-D1-D2): ≤ 0
- SPOT peptide array binding signal intensity (SpSla1-D3): ≤ 0
